Reference: PubChem BioAssay (NCATS)
“And” between values parts separate entries of the source, which are not always exact repeats. Equal values may be shown once. Results filed as inconclusive are left out. The source made the active and inactive calls. Unless noted, calls come from the whole dose curve; as a rule, active = well fitted curve in the direction sought with a large enough effect; inconclusive = small, poorly fitted or top-dose-only effect, or another doubt; inactive = no such curve, though single readings can be large; an effect the other way counts as inactive or inconclusive.

System: not listed separately
Experiment: Primary qHTS for inhibitors of nuclear receptor binding SET domain protein 2 (NSD2) in an RCH-ACV wild type WT cells (2C) (AID 1645877); note: nearly all actives have a fitted effect of over 70% in size; note: potency is the fitted concentration of half-maximal effect; for activity change, negative = cell killing: % is set by controls: 0 for no effect and ±100 for the full control effect
Settings: RCH-ACV (leukaemia line) NSD2 WT (2C) viability, CellTiter-Glo, 72 h; series mostly up to 44.9 µM; activity change, negative = cell killing: at the top concentration

| SMILES | activity change, negative = cell killing | Potency |
| --- | --- | --- |
| CC(=O)OC1C(OC(=O)c2ccccc2)C2C(C)(C)CC(=O)CC2(C)C23CCC(C)(C2)C(O)CC13 (stereo not given) | -22.1% [at 17.3 µM] (inactive) |  |
| COCCOc1cnc2ccn([C@H](C)c3nnc4c(F)cc(-c5cnn(C)c5)cn34)c(=O)c2c1 | -12.7% (inactive) |  |
| CC12CCC(=O)C=C1C(O)CC1C2C(O)CC2(C)C1CC[C@]2(O)C(=O)CO (stereo not given in full) | -15% [at 9.23 µM] (inactive) |  |
| O=C(N/N=C/c1ccc(O)c(O)c1)c1cc2ccccc2cc1O |  | 5.41 µM (active) |
| C=CC1C(OC2OC(CO)C(O)C(O)C2O)OC=C(C(=O)OC)C1CC1CC(=O)CC(CCc2ccc(O)cc2)O1 (stereo not given) | -3.32% [at 17.3 µM] (inactive) |  |
| CC(C)C(CO)Nc1nc(Nc2ccc(C(=O)O)c(Cl)c2)c2ncn(C(C)C)c2n1 (stereo not given) | -24.7% (inactive) |  |
| CC[C@]1(O)CC2CN(CCc3c([nH]c4ccccc34)[C@@](C(=O)OC)(c3cc4c(cc3OC)N(C)[C@H]3[C@@](O)(C(=O)OC)[C@H](OC(C)=O)[C@]5(CC)C=CCN6CC[C@]43[C@@H]65)C2)C1 (stereo not given in full) |  | 45.9 nM (active) and 372 nM (active) |
| C[C@H](NC(=O)CCc1nc2ccccc2c(=O)[nH]1)c1ccccc1 | -23.6% (inactive) |  |
| COc1cc2nc(N3CCCC3)nc(NCCCCCN3CCCC3)c2cc1OC |  | 5.15 µM (active) |
| CC(C)=CC/C=C(\C)[C@H]1CC[C@]2(C)[C@@H]1[C@H](O)C[C@@H]1[C@@]3(C)CC[C@H](O)C(C)(C)[C@@H]3[C@@H](O[C@@H]3O[C@H](CO)[C@@H](O)[C@H](O)[C@H]3O)C[C@]12C | -26.4% (inactive) |  |
| CC1CCC2C(C)(C)[C@@H](O)CC[C@]2(C)C12Cc1c(O)cc3c(c1O2)CN(C(CCC(=O)O)C(=O)O)C3=O (stereo not given in full) | -12.7% [at 17.3 µM] (inactive) |  |
| COC(=O)C[C@H]1[C@]2(C)C3=C(C)[C@H](c4ccoc4)C[C@H]3O[C@@H]2[C@H](OC(C)=O)C2[C@](C)(C(=O)OC)C=CC(=O)[C@@]21C (stereo not given in full) | -1.83% [at 17.3 µM] (inactive) |  |
| COc1cc2nc(N3CCC(N4CCCCC4)CC3)nc(NC3CCCCCC3)c2cc1OC |  | 2.3 µM (active) |
| CC1=CC(=O)[C@H]2C(C)(C)CCC[C@]2(C)[C@@]1(O)CO | -4.52% (inactive) |  |
| CC(C)C(NC(=O)c1ccc2ccccc2n1)C(=O)NC(CC(=O)O)C(=O)COc1c(F)cccc1F (stereo not given) | -1.09% (inactive) |  |
| O=C(O)c1cc(I)ccc1NC(=O)[C@H](Cc1ccccc1)NCc1ccccc1 | -12.6% (inactive) |  |
| OC[C@H]1O[C@@H](OC[C@H]2O[C@@H](OC/C=C/c3ccccc3)[C@H](O)[C@@H](O)[C@@H]2O)[C@@H](O)[C@@H]1O | 1.55% [at 17.3 µM] (inactive) |  |

Molecular target: Catechol O-methyltransferase (Homo sapiens) (UniProt P21964)
Experiment: Confirmatory Screen for Target Class Profiling of Small Molecule Inhibitors of Methyltransferases (AID 1745852; calls by dose curve; note: potency is the fitted concentration of half-maximal effect; for activity change, negative = inhibition: % is set by controls: 0 for no effect and ±100 for the full control effect)
Settings: MTase-Glo luminescence, SAH detection, recombinant enzyme; measured here: COMT max response; stronger effect = lower value

Sequence of Catechol O-methyltransferase (Homo sapiens) (P21964 whole entry, looked up): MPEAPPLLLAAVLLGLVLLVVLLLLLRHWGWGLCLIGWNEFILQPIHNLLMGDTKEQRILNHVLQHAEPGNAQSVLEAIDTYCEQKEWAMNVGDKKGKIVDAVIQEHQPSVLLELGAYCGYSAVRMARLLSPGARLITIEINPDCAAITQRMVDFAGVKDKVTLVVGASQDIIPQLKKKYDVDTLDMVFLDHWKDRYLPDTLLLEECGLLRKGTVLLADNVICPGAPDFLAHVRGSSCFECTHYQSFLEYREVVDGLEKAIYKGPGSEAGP

| SMILES | activity |
| --- | --- |
| CCCNc1ccc2ncc(-c3ccc4[nH]ncc4c3)n2n1 | -53.8% |
| CC1=CC(=O)CC(C)(C)C1CCC(C)O[C@@H]1O[C@H](CO[C@@H]2OC[C@@H](O)[C@H](O)[C@H]2O)[C@@H](O)[C@H](O)[C@H]1O (stereo not given in full) | -54.5% |
| COc1cc2nc(N3CCCC3)nc(NCCCCCN3CCCC3)c2cc1OC | -4.52% |
| COc1cc2nc(N3CCC(N4CCCCC4)CC3)nc(NC3CCCCCC3)c2cc1OC | -39.3% |

Molecular target: Guanidinoacetate N-methyltransferase (Homo sapiens) (UniProt Q14353)
Experiment: as above
Settings: MTase-Glo luminescence, SAH detection, recombinant enzyme; activity change, negative = inhibition: at 57.3 µM (top of the series) unless noted; series mostly up to 57.3 µM

| SMILES | Potency | activity change, negative = inhibition |
| --- | --- | --- |
| CCCNc1ccc2ncc(-c3ccc4[nH]ncc4c3)n2n1 | 8.57 µM (active) |  |
| CC1=CC(=O)CC(C)(C)C1CCC(C)O[C@@H]1O[C@H](CO[C@@H]2OC[C@@H](O)[C@H](O)[C@H]2O)[C@@H](O)[C@H](O)[C@H]1O (stereo not given in full) |  | 0% [at 29.8 µM] |
| COc1cc2nc(N3CCCC3)nc(NCCCCCN3CCCC3)c2cc1OC |  | 0.888% |
| COc1cc2nc(N3CCC(N4CCCCC4)CC3)nc(NC3CCCCCC3)c2cc1OC | 42.9 µM (active) |  |

Molecular target: Nicotinamide N-methyltransferase (Homo sapiens) (UniProt P40261)
Experiment: as above
Settings: MTase-Glo luminescence, SAH detection, recombinant enzyme; measured here: NNMT max response; stronger effect = lower value

Sequence of Nicotinamide N-methyltransferase (Homo sapiens) (P40261 whole entry, looked up): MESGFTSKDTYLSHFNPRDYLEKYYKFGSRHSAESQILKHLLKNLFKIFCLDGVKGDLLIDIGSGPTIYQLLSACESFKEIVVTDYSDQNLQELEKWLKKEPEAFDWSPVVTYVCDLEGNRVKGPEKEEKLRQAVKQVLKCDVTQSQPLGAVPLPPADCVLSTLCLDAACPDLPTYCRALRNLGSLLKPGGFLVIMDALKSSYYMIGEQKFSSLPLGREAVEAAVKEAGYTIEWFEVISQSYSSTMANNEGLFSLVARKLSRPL

| SMILES | activity |
| --- | --- |
| CCCNc1ccc2ncc(-c3ccc4[nH]ncc4c3)n2n1 | -46% |
| CC1=CC(=O)CC(C)(C)C1CCC(C)O[C@@H]1O[C@H](CO[C@@H]2OC[C@@H](O)[C@H](O)[C@H]2O)[C@@H](O)[C@H](O)[C@H]1O (stereo not given in full) | 0.168% |
| COc1cc2nc(N3CCCC3)nc(NCCCCCN3CCCC3)c2cc1OC | -30.1% |
| COc1cc2nc(N3CCC(N4CCCCC4)CC3)nc(NC3CCCCCC3)c2cc1OC | -54.7% |

Molecular target: Phenylethanolamine N-methyltransferase (Homo sapiens) (UniProt P11086)
Experiment: as above
Settings: MTase-Glo luminescence, SAH detection, recombinant enzyme; measured here: PNMT max response; stronger effect = lower value

Sequence of Phenylethanolamine N-methyltransferase (Homo sapiens) (P11086 whole entry, looked up): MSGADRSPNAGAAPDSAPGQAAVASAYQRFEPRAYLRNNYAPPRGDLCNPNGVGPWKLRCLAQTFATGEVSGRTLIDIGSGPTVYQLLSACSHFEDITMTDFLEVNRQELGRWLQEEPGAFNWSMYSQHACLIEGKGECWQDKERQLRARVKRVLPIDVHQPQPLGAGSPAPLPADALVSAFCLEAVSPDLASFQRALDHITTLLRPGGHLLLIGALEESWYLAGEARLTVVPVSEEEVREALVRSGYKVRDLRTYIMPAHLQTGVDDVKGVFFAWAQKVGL

| SMILES | activity |
| --- | --- |
| CCCNc1ccc2ncc(-c3ccc4[nH]ncc4c3)n2n1 | -45.4% |
| CC1=CC(=O)CC(C)(C)C1CCC(C)O[C@@H]1O[C@H](CO[C@@H]2OC[C@@H](O)[C@H](O)[C@H]2O)[C@@H](O)[C@H](O)[C@H]1O (stereo not given in full) | 0.0687% |
| COc1cc2nc(N3CCCC3)nc(NCCCCCN3CCCC3)c2cc1OC | -0.684% |
| COc1cc2nc(N3CCC(N4CCCCC4)CC3)nc(NC3CCCCCC3)c2cc1OC | -35.6% |

System: not listed separately
Experiment: NCATS anti-infectives library activity on the primary C. elegans qHTS viability assay (AID 1745855; calls by dose curve; note: potency is the fitted concentration of half-maximal effect)
Settings: C. elegans worm area imaging, day 7; series mostly up to 41.8 µM
In short: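 Viability is taken from GFP fluorescence of PE254-GFP-FLuc C. elegans imaged by laser cytometry over 7 days. Ten L1 worms per well grow at 21 °C on TOP10 E. coli capsules with titrated compound; levamisole marks toxicity.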

| SMILES | Potency | outcome |
| --- | --- | --- |
| Cc1cc(C)c(Nc2ccnc(Nc3ccc(C#N)cc3)n2)c(C)c1 | 5.15 µM (active) |  |
| O=C(N/N=C/c1ccc(O)c(O)c1)c1cc2ccccc2cc1O | 20.5 µM (active) |  |
| C[C@H](NC(=O)CCc1nc2ccccc2c(=O)[nH]1)c1ccccc1 |  | inactive |

System: not listed separately
Experiment: Viability counterscreen for antagonist of constitutive androstane receptor (CAR) against the NCATS DSHEA and TCM libraries (AID 1794837);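 note: compound exposure lasted 24 h before viability reading; 0% is about no effect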
Settings: CAR reporter cell line viability counterscreen, qHTS; series mostly up to 22 µM; viability change, negative = cytotoxic: at the top concentration
In short: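 Fluorescence from CellTiter-Fluor reports live-cell protease activity in HepG2-CYP2B6-hCAR cells treated for 24 h with substances alongside 48 uM CITCO.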

| SMILES | viability change, negative = cytotoxic |
| --- | --- |
| CC1CC[C@]2(C(=O)O)CC[C@]3(C(=O)O)C(=CCC4[C@@]5(C)CC[C@H](OC6OC(C)C(O)C(OC7OC(CO)C(O)C(O)C7O)C6O)C(C)(C)C5CC[C@]43C)C2C1C (stereo not given in full) | -9.63% (inactive) |
| CC(C)=CCC[C@](C)(O)[C@H]1CC[C@]2(C)[C@@H]1[C@H](O)CC1[C@@]3(C)CC[C@H](O)C(C)(C)[C@@H]3[C@@H](O[C@@H]3O[C@H](CO)[C@@H](O)[C@H](O)[C@H]3O[C@@H]3O[C@H](CO)[C@@H](O)[C@H](O)[C@H]3O)C[C@]12C (stereo not given in full) | -2.6% (inactive) |
| CC(C)=CCC[C@](C)(O[C@@H]1O[C@H](CO[C@@H]2O[C@H](CO)[C@@H](O)[C@H](O)[C@H]2O)[C@@H](O)[C@H](O)[C@H]1O)C1CC[C@]2(C)[C@@H]1[C@H](O)CC1[C@@]3(C)CC[C@H](O[C@@H]4O[C@H](CO)[C@@H](O)[C@H](O)[C@H]4O[C@@H]4O[C@H](CO)[C@@H](O)[C@H](O)[C@H]4O)C(C)(C)[C@@H]3CC[C@]12C (stereo not given in full) | -8.45% [at 8.32 µM] (inactive) |
| OC[C@H]1O[C@@H](OC[C@H]2O[C@@H](OC/C=C/c3ccccc3)[C@H](O)[C@@H](O)[C@@H]2O)[C@@H](O)[C@@H]1O | 8.37% (inactive) |
